Source: PubChem
ASK1 inh – human ASK1 kinase inhibition, primary screen | Q99683 | AlphaScreen MKK6 phosphorylation by ASK1, luminescence | inhibition, % at 7.44 µM | 22,000 compounds, 0.99% hits; in the data active = inhibition above about 35%;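 note: 0% = median of compound wells and 100% = no enzyme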
Target sequence (Q99683 whole entry, looked up): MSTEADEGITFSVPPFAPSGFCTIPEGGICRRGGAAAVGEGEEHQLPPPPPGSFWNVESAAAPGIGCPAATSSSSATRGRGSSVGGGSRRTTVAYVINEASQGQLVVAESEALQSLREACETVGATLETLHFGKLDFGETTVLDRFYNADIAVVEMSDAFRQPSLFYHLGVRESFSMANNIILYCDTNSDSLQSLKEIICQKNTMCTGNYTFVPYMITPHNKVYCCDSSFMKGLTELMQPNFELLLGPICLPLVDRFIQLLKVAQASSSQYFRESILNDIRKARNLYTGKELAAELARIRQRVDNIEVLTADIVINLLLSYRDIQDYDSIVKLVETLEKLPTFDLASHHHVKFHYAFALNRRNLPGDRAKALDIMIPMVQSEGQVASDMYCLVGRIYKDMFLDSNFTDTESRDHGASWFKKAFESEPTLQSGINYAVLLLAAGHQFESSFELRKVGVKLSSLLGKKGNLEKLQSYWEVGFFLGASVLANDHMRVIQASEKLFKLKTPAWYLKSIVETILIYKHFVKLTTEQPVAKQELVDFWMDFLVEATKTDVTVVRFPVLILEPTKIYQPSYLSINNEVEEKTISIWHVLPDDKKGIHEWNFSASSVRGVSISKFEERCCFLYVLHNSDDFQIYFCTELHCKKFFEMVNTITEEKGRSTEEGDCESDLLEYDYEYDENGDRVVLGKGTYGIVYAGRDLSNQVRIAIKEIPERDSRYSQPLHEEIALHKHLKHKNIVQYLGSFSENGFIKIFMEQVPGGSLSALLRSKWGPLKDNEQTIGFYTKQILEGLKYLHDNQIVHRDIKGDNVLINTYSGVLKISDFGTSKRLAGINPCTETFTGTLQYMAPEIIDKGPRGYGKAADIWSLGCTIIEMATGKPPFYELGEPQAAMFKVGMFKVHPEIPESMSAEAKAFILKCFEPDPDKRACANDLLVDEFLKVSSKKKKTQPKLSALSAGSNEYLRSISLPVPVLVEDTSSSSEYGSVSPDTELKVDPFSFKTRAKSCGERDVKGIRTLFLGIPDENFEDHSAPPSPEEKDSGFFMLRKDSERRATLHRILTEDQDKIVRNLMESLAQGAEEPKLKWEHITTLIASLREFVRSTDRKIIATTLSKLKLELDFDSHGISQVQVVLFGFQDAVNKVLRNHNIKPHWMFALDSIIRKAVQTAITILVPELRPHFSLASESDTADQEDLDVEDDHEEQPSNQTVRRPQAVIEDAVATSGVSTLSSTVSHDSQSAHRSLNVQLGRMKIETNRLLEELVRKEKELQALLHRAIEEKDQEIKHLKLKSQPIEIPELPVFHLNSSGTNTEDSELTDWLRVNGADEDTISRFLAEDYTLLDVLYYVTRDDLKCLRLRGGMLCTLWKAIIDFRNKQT
ULK1 inh – human ULK1 kinase inhibition, primary screen. O75385. AlphaScreen Atg13 phosphorylation by ULK1, luminescence. inhibition, % at 5.96 µM. 30,000 compounds, 1.9% hits. AID 1259251; in the data active = inhibition above about 43%;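 note: 0% = median of compound wells and 100% = no enzyme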
The depositor's hits bear a star; nt = not tested or not shown. Sampled rows, rich in hits. Any-hit rate of the full collection: about 2.4%.

SMILES	ASK1 inh	ULK1 inh
COc1cc(Nc2nc(Nc3ncccn3)nc3c2ncn3-c2ccccc2)cc(OC)c1OC	8.9	9.7
COc1cc2nc(Nc3ccncn3)nc(Nc3ccc(N4CCOCC4)cc3)c2cc1OC	22.3	-26.1
O=C1CCCN1CCCNc1nc(Nc2ncccn2)nc2nc[nH]c12	-17.9	6.0
OCC1CCCN1c1nc(NCCN2CCOCC2)c2[nH]cnc2n1 (centres undefined)	-13.6	-2.0
Cn1nc(C2CC2)cc1Nc1cc(Nc2ccc(N3CCOCC3)cc2)ncc1C(F)(F)F	10.3	45.7*
O=C(Nc1ccc(N2CCOCC2)cc1)c1cccc(Nc2ccc3ncccc3c2)n1	-9.6	45.7*
CC(N)(Cc1ccc(O)c(O)c1)C(=O)O (centres undefined)	nt	84.8*
O=C(Nc1ccc2c(c1)OCO2)c1cccc(Cl)n1	2.2	-1.1
c1cc(Nc2ccc(N3CCOCC3)cc2)nc(Nc2ccc(N3CCOCC3)cc2)n1	20.6	12.0
FC(F)(F)c1cccc(CNc2ccnc(NCCN3CCOCC3)n2)c1	-27.5	-12.2
CNC(=O)c1ccccc1Nc1nc(Nc2ccc(N3CCOCC3)c(Cl)c2)ncc1Cl	-26.8	58.1*
Cc1ccc(-c2ncn(-c3ccc(Nc4ncc5ccc(-c6cnn(C)c6)nc5n4)cc3)n2)cn1	10.6	5.8
Cc1ccccc1OCc1nc2ccc(-c3cn[nH]c3)cc2c(=O)[nH]1	14.1	-14.0
c1cc(Nc2nc(NC3CC3)c3[nH]cnc3n2)ccn1	-24.5	51.5*
COc1cc(N2CCOCC2)ccc1Nc1cc(Nc2ccccc2C(N)=O)c(C(F)F)cn1	-30.6	82.9*
CC(C)N(CCNC(=O)c1ccnc(-c2cccc(N)c2)c1)C(C)C	10.6	1.5
c1ccc2[nH]c(CNc3cc(Nc4ccc(-n5ccnc5)cc4)ncn3)nc2c1	-4.7	1.3
CCCNC(=O)c1csc(-c2ccc(N3CCOCC3)nc2)n1	-9.0	5.5
O=C1NC(c2cc3c(cc2Cl)OCO3)Nc2ccccc21 (centres undefined)	nt	-3.8
CCN(CC)c1nc(Nc2ccc(N3CCOCC3)cc2)nc(N2CCC(N3CCOCC3)CC2)n1	14.0	-6.8
CS(=O)(=O)c1ccc2c(c1)NC(=O)CN2C(=O)Cc1cc(F)cc(F)c1	nt	-5.0
c1ccc(-c2cc(N3CCN(c4ccccn4)CC3)nc(-c3ccncc3)n2)cc1	nt	-12.0
c1ccc(Nc2nccc(Nc3ccc(N4CCOCC4)cc3)n2)nc1	-8.2	5.7
Cn1cc(-c2ccc3cnc(Nc4ccc(-n5ccnc5)cc4)nc3c2)cn1	-4.3	88.3*
Oc1cc(O)cc(O)c1	nt	6.7
SMILES	ASK1 inh	ULK1 inh
Oc1ccc(CCNc2nc(Nc3ccc(N4CCOCC4)cc3)nc3c2ncn3-c2ccsc2)cc1	18.4	-2.1
Cc1cnc(Nc2ccncc2)nc1NCCCN1CCCC1=O	-21.5	6.0
NC(=O)c1nccnc1Nc1ccnc(Nc2ccc(N3CCOCC3)cc2)c1	8.9	16.6
CNC(=O)c1ccccc1Nc1cc(Nc2ccc(N3CCOCC3)cc2OC)ncc1Br	-0.5	85.7*
c1cc(-c2ccc3cnc(Nc4ccc(-n5cnc(N6CCOCC6)n5)cc4)nc3c2)c[nH]1	19.3	15.3
CCN(CC)C(=O)C1CCCN(c2ncc(C(=O)NCc3ccccc3)s2)C1 (centres undefined)	-13.0	5.1
Cn1c(Nc2nc(NCCc3ccc(O)cc3)c3ncn(C4CCCCC4)c3n2)nc2ccccc21	-1.5	44.5*
Fc1cc(-c2ccnc(Nc3ccc(-n4ccnn4)cc3)n2)cc(N2CCOCC2)c1	7.3	-17.1
O=C(NCCCN1CCCC1=O)c1ccc(-c2ccccc2)s1	7.1	-1.3
CC(C)n1cnc2c(Nc3ccccc3)nc(NCc3cccnc3)nc21	3.1	54.1*
COc1cc2nc(Nc3ccc(N4CCOCC4)cc3)nc(NCCc3ccc(O)cc3)c2cc1OC	22.8	-8.8
O=C(NCC(O)c1ccc(C(F)(F)F)cc1)c1cncc(-c2ccc3[nH]ncc3c2)c1 (centres undefined)	-12.6	7.3
O=c1[nH]ccc2c(S(=O)(=O)N3CCCNCC3)cccc12	-18.4	45.8*
NS(=O)(=O)c1ccc(Nc2nccc(-c3ccc(NS(=O)(=O)Cc4ccccc4)cc3)n2)cc1	-14.1	33.4
O=C(NC1CC1)c1ccc(-c2cccc(C(=O)NC3CC3)c2)cc1	11.7	-2.3
COc1cc(Nc2nc(-c3cccc(N)c3)nc3c2ncn3-c2ccccc2)cc(OC)c1OC	-2.4	-19.9
OCCNc1cc(N2CCOCC2)ncn1	5.9	5.8
OCC1CCCN1c1nc2ncnc(Nc3ccc4c(c3)OCO4)c2[nH]1 (centres undefined)	2.3	29.3
O=C(NCc1cccnc1)c1cccc(Nc2cccnc2)c1	1.0	2.9
CNC(=O)c1ncccc1Nc1cc(Nc2ccc(C(=O)N(C)C)cn2)ncc1C(F)(F)F	7.0	56.3*
Cn1cc(-c2cccc3cnc(NC4CCN(C(=O)N5CCCC5)C4)nc23)cn1 (centres undefined)	11.6	33.2
CC(C)n1cnc2c(Nc3ccccc3)nc(Nc3cccnc3)nc21	-9.1	51.5*
CN1CCN(C(=O)c2ccc(-c3cncc(C(=O)NCCOc4ccccc4)c3)cc2)CC1	-7.1	-2.3
N#Cc1ccc(Nc2ncc(Cl)c(Nc3ccccc3C(N)=O)n2)cc1	-8.5	46.2*
CC(=O)Nc1ccc(Nc2ccnc(Nc3ccc(C(F)(F)F)cc3)n2)cc1	28.9	-11.3
SMILES	ASK1 inh	ULK1 inh
c1ccc(OCCNc2nc(Nc3ccc(-n4ccnc4)cc3)nc3nc[nH]c23)cc1	-9.9	52.9*
COc1cc(Nc2nc(Nc3ccc(N4CCOCC4)cc3)ncc2C)cc(OC)c1OC	20.0	45.5*
O=C(NC1CC1)c1cc(N2CCN(Cc3ccc4c(c3)OCO4)CC2)nc2ccccc12	-2.6	5.4
COc1ccc(Nc2ncc(Cl)c(Nc3ccccc3-c3ccn(C)n3)n2)cc1	22.3	12.5
COc1cc2nc(Nc3cc(OC)c(OC)c(OC)c3)nc(NC3CC3)c2cc1OC	14.8	-4.7
Cc1ccccc1OCc1nc2ccc(-c3ccnc(N)n3)cc2[nH]1	7.9	43.5*
CC(=O)c1cccc(-c2nc(Nc3ccc(N4CCOCC4)cc3)c3ncn(C(C)C)c3n2)c1	24.5	55.7*
COc1cc(Nc2ncc(C)c(Nc3ccccc3)n2)cc(OC)c1OC	14.9	73.1*
CNC(=O)c1ccccc1Nc1cc(Nc2ccc3[nH]c(=O)oc3c2)ncc1C(F)(F)F	-9.8	79.0*
O=C(Nc1ccc(-c2cn[nH]c2)cc1SCCN1CCOCC1)NC(CCO)c1ccccc1 (centres undefined)	-12.4	11.2
Cc1cnc(NCCCN2CCCC2=O)nc1NCCN1CCOCC1	0.4	6.7
O=C(Cc1cn(-c2ccc(N3CCN(c4ccccn4)CC3)nn2)c2ccccc12)Nc1ccccc1	5.9	10.4
Cc1nn(C)c(C)c1-c1nc(NCCN2CCOCC2)c2ncn(CCN3CCCC3=O)c2n1	-23.2	-11.1
O=C1NC(=O)/C(=C\c2cc(Br)cc(Cl)c2O)S1	nt	44.4*
